# Laboratory results taken from PubChem BioAssay (NCATS).
# Results filed as inconclusive are left out. A number with no mark means an inactive call. Activity calls are given as the source filed them. The call rests on the fitted dose curve; in most records, active means well fitted inhibition curve with a large enough effect; inconclusive means small, poorly fitted or top-dose-only effect; inactive means flat fitted curve, though single readings scatter.
# Assay: P-glycoprotein substrates identified in KB-8-5-11 adenocarcinoma cell line, qHTS therapeutic library screen (AID 1346987); further: nearly all actives have a fitted effect of over 65% in size
# Conditions: KB-8-5-11 (P-gp overexpressing) viability, CellTiter-Glo, 72 h; series mostly up to 44.5 µM; activity change, negative = cytotoxicity: at the top concentration
# Source text: The ATP-binding cassette transporters P-glycoprotein (P-gp) is known to limit brain penetration of many chemotherapy drugs. […] As such, we developed a high-throughput screen (HTS) to identify substrates of P-gp from a series of chemical libraries including the National Center for Advancing Translational Sciences Pharmaceutical Collection NPC, 2,816 compounds), testing a total of 10,804 compounds, most of which have known mechanisms of action. We used the CellTiter-Glo viability assay to test library compounds against the parental KB-3-1 human cervical adenocarcinoma cell line and the colchicine-selected sub-line KB-8-5-11 that over-expresses P-gp. KB-8-5-11 cells were also tested in the presence of a P-gp inhibitor (tariquidar) to assess reversability of transporter-mediated resistance. Of the tested compounds, a total of 90 P-gp substrates were identified including 55 newly identified P-gp substrates. Substrates were confirmed using an orthogonal killing assay against HEK-293 cells transfected with P-gp. As exemplars, we confirmed that […] (cyclin-dependent kinase inhibitor); AT9283, (Janus kinase 2/3 inhibitor); ispinesib (kinesin spindle protein inhibitor); gedatolisib (PKI-587, phosphoinositide 3-kinase/mammalian target of rampamycin inhibitor); GSK-690693 (AKT inhibitor); and KW-2478 (heat shock protein 90 inhibitor) were substrates , and direct ATPase stimulation was assessed. ABCG2 was also found to confer high levels of resistance to AT9283, GSK-690693 and gedatolisib, while ispinesib, AT7519 and KW-2478 were weaker substrates.
# The HeLa derivative cell line, KB-3-1, and its colchicine-selected, P-gp-overexpressing subline, KB-8-5-11 were maintained in DMEM with 10% FCS and Pen/Strep with glutamine at 37 degree C in 5% CO2. For KB-8-5-11 cells, colchicine was added to the medium at a concentration of 100 ng/mL. HEK-293 cells transfected with empty vector (pcDNA) or vector containing human ABCB1 (MDR-19) or ABCG2 (R-5) have been described previously (Robey, Lin, Qiu, Chan & Bates, 2011) and were maintained in EMEM supplemented with 10% FCS, Pen/Strep and glutamine with 2 mg/ml G418 to select for the expression of the transporter. Cultures were confirmed to be free of mycoplasma infection using the MycoAlert Mycoplasma Detection Kit (Lonza, Walkersville, MD). For the screen, assay medium was identical to culture medium except for KB-8-5-11 where colchicine was excluded from the medium.
# All cell lines were plated into 1536-well plates at 500 cells/well in 5 uL media. Compounds were then pinned in dose-response using a 1536-head pin tool (Kalypsis, San Diego, CA) and plates were incubated at 37 degree C in 5% CO2 for an additional 72 h. CellTiter-Glo reagent (Promega) was dispensed into the wells, incubated for 5 min and luminescence was read on a ViewLux instrument (Perkin-Elmer). Cytotoxic compounds were defined as those that yielded a curve class of -1.1, -1.2, -2.1, -2.2, -2.3, or -2.4, a maximum response of >50% and an AC50 of < 10 uM. Cherry-picked hits from screening analysis were tested with both the KB pair of cell lines, and the pcDNA (empty vector control) and MDR-19 (P-gp overexpressing) pair were tested, in the absence and presence of tariquidar.
# On the % scale 0 is the no-effect control and ±100 the full control effect.
SMILES,"activity change, negative = cytotoxicity",Potency
COc1ccc(C(=O)c2ccc(C)cc2)c(O)c1,-1.61%,
CCN(CC)C(=S)S,-8.04%,
O=C(CCCN1CCN2CCCC2C1)c1ccc(F)cc1 (stereo not given),1.58%,
CC(C)(C)CC(C)(C)c1cc(Cc2cc(C(C)(C)CC(C)(C)C)cc(-n3nc4ccccc4n3)c2O)c(O)c(-n2nc3ccccc3n2)c1,8.56%,
CC(CC=O)CCCC(C)(C)O (stereo not given),10.1%,
C/C=C/C=C/C(=O)O,-2.4%,
CC1=C(/C=C/C(C)=C/C=C/C(C)=C/C(=O)Oc2c(C)c(C)c3c(c2C)CC[C@@](C)(CCC[C@H](C)CCC[C@H](C)CCCC(C)C)O3)C(C)(C)CCC1,-5.81%,
CC(=C\c1ccccc1)/C=C1/SC(=S)N(CC(=O)O)C1=O,11.9%,
C[C@H](CCC(=O)O)[C@H]1CC[C@H]2[C@@H]3[C@H](O)C[C@@H]4C[C@H](O)CC[C@]4(C)[C@H]3C[C@H](O)[C@]12C,-12.2%,
NC[C@@H]1O[C@H](O[C@H]2[C@@H](O)[C@H](O[C@@H]3[C@@H](O)[C@H](N)C[C@H](N)[C@H]3O[C@H]3O[C@H](CO)[C@@H](O)[C@H](O)[C@H]3N)O[C@@H]2CO)[C@H](N)[C@@H](O)[C@@H]1O,4.84%,
CC(C)c1ncc([N+](=O)[O-])n1C,-10.5%,
CC[C@@H]1/C=C(\C)C[C@H](C)C[C@H](OC)[C@H]2O[C@@](O)(C(=O)C(=O)N3CCCC[C@H]3C(=O)O[C@H](/C(C)=C/[C@@H]3CC[C@@H](Cl)[C@H](OC)C3)[C@H](C)[C@@H](O)CC1=O)[C@H](C)C[C@@H]2OC,4.43%,
O=C(O)/C=C/c1ccccc1,2.91%,
CCN(CC)C(=O)[C@]1(c2ccccc2)C[C@@H]1CN,4.7%,
CS(=O)(=O)OCC(O)C(O)COS(C)(=O)=O (stereo not given),-25.2%,
CCCCCCCCCCCCCCCC(=O)OC[C@H](COP(=O)([O-])OCC[N+](C)(C)C)OC(=O)CCCCCCCCCCCCCCC,2.06%,
CC/C=C\C/C=C\C/C=C\C/C=C\C/C=C\C/C=C\CCC(=O)O,0.0176%,
CC1=CC(=O)NS(=O)(=O)O1,-5.73%,
CC[C@H]1OC(=O)[C@H](C)[C@@H](O[C@H]2C[C@@](C)(OC)[C@@H](O)[C@H](C)O2)C(C)[C@@H](O[C@@H]2O[C@H](C)C[C@H](N(C)C)[C@@H]2O)[C@](C)(OC)C[C@@H](C)C(=O)[C@H](C)[C@@H](O)[C@]1(C)O (stereo not given in full),0.959%,
C=CCCCCCCCCC(=O)OC,-0.684%,

SMILES,"activity change, negative = cytotoxicity",Potency
CC(C)C[C@H](NC(=O)[C@@H](COC(C)(C)C)NC(=O)[C@H](Cc1ccc(O)cc1)NC(=O)[C@H](CO)NC(=O)[C@H](Cc1c[nH]c2ccccc12)NC(=O)[C@H](Cc1cnc[nH]1)NC(=O)[C@@H]1CCC(=O)N1)C(=O)N[C@@H](CCCN=C(N)N)C(=O)N1CCC[C@H]1C(=O)NNC(N)=O,,inactive
CC12CCC(C[N+](C)(CCC[N+](C)(C)C)C1)C2(C)C (stereo not given),-7.69%,
CC1C(=O)CC2C3(C)CCC2(C(C)C(=O)O)C(=O)C13 (stereo not given),3.21%,
Nc1nc(=O)n([C@@H]2CS[C@H](CO)O2)cc1F,3.71%,
CCCCCCCCCCCC(=O)N(CCO)CCO,-1.79%,
[O-][N+](=Nc1ccccc1)c1ccccc1,-0.387%,
COC(=O)[C@@H](N)CS,-28.8%,
COC(=O)CCC[N+](C)(C)C,13.3%,
C[Se]CC[C@H](N)C(=O)O,7.63%,
CC(C)CCC[C@@H](C)[C@H]1CC[C@H]2[C@@H]3CC=C4C[C@@H](O)CC[C@]4(C)[C@H]3CC[C@]12C,4.32%,
CC[C@H](CC[C@@H](C)[C@H]1CC[C@H]2[C@@H]3CC=C4C[C@@H](O)CC[C@]4(C)[C@H]3CC[C@]12C)C(C)C,9.97%,
CC[C@H]1OC(=O)C[C@@H](O)[C@H](C)[C@@H](O[C@@H]2O[C@H](C)[C@@H](O[C@H]3C[C@@](C)(O)[C@@H](O)[C@H](C)O3)[C@H](N(C)C)[C@H]2O)[C@@H](CC=O)C[C@@H](C)C(=O)/C=C/C(C)=C/[C@@H]1CO[C@@H]1O[C@H](C)[C@@H](O)[C@@H](OC)[C@H]1OC,,inactive
C[C@@H]1O[C@@H]1P(=O)(O)O,-9.08%,
CC(=O)NCCCS(=O)(=O)O,21.1%,
COC(=O)c1ccccc1O,-7.18%,
CC(C)(C)NCC(O)c1ccc(O)c(CO)n1 (stereo not given),-17.1%,
CCCC(CCC)C(=O)OC1C[C@H]2CC[C@@H](C1)[N+]2(C)C (stereo not given in full),,inactive
CC(C)O,-10.7%,
CCN(CC)CCOc1ccccc1OC,0.728%,
COc1ccc2c(=O)c(C)c(-c3ccccc3)oc2c1CN(C)C,-31.7%,
